Hits are enriched below; roughly 3.3% of the tested compounds scored in any of these assays.
SMARCA2 activ: SMARCA2 (BRM) function activators, primary screen, cell-based, luminescence, high throughput; MG213 cells, MMTV-luciferase reporter, dexamethasone, overnight; activation, % at 9.1 µM; 1% of 370,000 active; in the data active = activation above about 7.8%;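 also: 0% = vehicle wells and 100% = reference activator wells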
esBAF inh: Bmi1 luciferase reporter increase in mESCs, primary screen, esBAF inhibitor project, mouse ES cells, Bmi1 luciferase knock-in, single point; AID 602393, 2012; reporter increase, % at 12.5 µM; 2% of 350,000 active; 24 h; 100% = twice the neutral-well signal; in the data active = activation above about 40%; inconclusive = no clear call, values can overlap the other calls;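 also: 0% = median of the plate's neutral control wells and 100% = double that signal; a rise in the Bmi1 reporter signal indicates esBAF inhibition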
Gli-Sufu antag: Gli-Sufu pathway antagonists, primary screen, luciferase luminescence, Sufu-KO-LIGHT cells, uHTS; Sufu-KO-LIGHT fibroblasts, Gli luciferase reporter luminescence; inhibition, % at 5 µM; 0.74% of 340,000 active; AID 588413, 2011;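 active = inhibition above about 55%, limit read from the data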;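 also: 0% = DMSO-treated cells and 100% = wells with medium but no cells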
697 NFkB inh: inhibitors of PMA/ionomycin-induced NF-kB reporter, 697 cells, primary screen, B-cell NF-kB inhibitor project, cell-based, luminescence, uHTS. inhibition, % at 4 µM. AID 435022, 2010. 697 B-cell NF-kB luciferase reporter, 16 h. 0.33% of 330,000 active; in the data active = inhibition above about 35%
Jurkat NFkB inh: inhibitors of induced NF-kB luciferase reporter, primary screen, TCR NF-kB activation inhibitor project, cell-based, luminescence, uHTS. Jurkat, PMA/ionomycin-induced NF-kB luciferase reporter. inhibition, % at 4 µM. 0.53% of 330,000 active. AID 435003, 2010; in the data active = inhibition above about 50%
Ring1 derepress: Ring1 mRNA increase in mouse ESCs, confirmation, esBAF inhibitor project, cell-based, mouse ESC, RT-qPCR, cherry-pick. AID 743176, 2013. fold change at 33 µM. 550 tested, under 10 active. mouse ESC E14, Ring1 mRNA RT-qPCR fold change. shares compounds with esBAF inh;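 active = Ring1 gene expression raised more than 2-fold over untreated cells in both replicates at either tested dose; inconclusive = only one replicate above 2-fold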;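 also: Ring1 transcript normalised to actin housekeeping signal by TaqMan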
Fgf4 repress: Fgf4 mRNA decrease in mouse ESCs, confirmation, esBAF inhibitor project, cell-based, mouse ESC, RT-qPCR, cherry-pick. shares compounds with esBAF inh. mouse ESC E14, Fgf4 mRNA qPCR fold change; stronger effect = lower value. Fgf4 expression fold change at 33 µM. 4% of 550 active. AID 743177, 2013;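 active = Fgf4 expression under 0.8 fold of control in both repeat measurements at one or both tested doses; inconclusive = under 0.8 fold in just a single repeat measurement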;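 also: Fgf4 transcript normalised to actin in duplex TaqMan qPCR; cells exposed to compound for 24 h before lysis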
esBAF Bmi1 qPCR: esBAF inhibition via Bmi1 de-repression, confirmation, cell-based, RT-qPCR, mouse ESC, single point, cherry-pick; fold change at 33 µM; shares compounds with esBAF inh; 550 tested, under 10 active; mouse ESE14 ES cells, Bmi1 mRNA qPCR fold; stronger effect = higher value;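 active = Bmi1 expression fold change above 6 at either tested concentration, seen in replicate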
A549 tox SP: A549 cell cytotoxicity, cytotoxicity control, plate reader, single point, cherry-pick. shares compounds with esBAF inh. 550 tested, under 10 active. AID 743188, 2013. cell viability change % (negative = cytotoxic), % at 25 µM, hits read low; call rule not given here
HepG2 tox SP: HepG2 cell cytotoxicity, cytotoxicity control, plate reader, single point, cherry-pick; stronger effect = lower value; 4% of 550 active; shares compounds with esBAF inh; activity change, negative = inhibition, % at 25 µM; in the data active = activity change below about -50%
HEK293 tox SP: HEK293 cell cytotoxicity, cytotoxicity control, plate reader, single point, cherry-pick; shares compounds with esBAF inh; activity change, negative = inhibition, % at 25 µM, hits read low; AID 743190, 2013; 3% of 550 active; in the data active = activity change below about -38%, passing the limit was not always enough
* marks the source's active call; other numbers are inactive results; ? = inconclusive; . = no result given.

SMILES	SMARCA2 activ	esBAF inh	Gli-Sufu antag	697 NFkB inh	Jurkat NFkB inh	Ring1 derepress	Fgf4 repress	esBAF Bmi1 qPCR	A549 tox SP	HepG2 tox SP	HEK293 tox SP
C/C(=N\OC(=O)c1ccc(Br)cc1)c1ccccn1	0	.	5	7	-9	.	.	.	.	.	.
CC(=O)Nc1ccc(CNc2nc3cc(-c4ccc(F)cc4)sc3c(=O)n2C)cc1	0	68*	.	.	.	1.1	1	2.4	-1	9	-27
Clc1ccc(-c2nnc(SCc3ccon3)o2)c(Cl)c1	2	1	-84	-172	-118	.	.	.	.	.	.
COCC(=O)N1CC[C@@H]2[C@H]1c1cc(-c3ccccc3)ccc1N(C)[C@H]2CO	.	-8	.	.	.	.	.	.	.	.	.
ON=C(CCc1ccccc1)c1ccccc1	8	74*	-66	.	.	1.1	1.1	1.9	3	-21	-2
CCC(=O)Nc1cccc(-c2nnc(-c3ccccc3)o2)c1	2	74*	-34	-59	-47	1.2	1.1	1.2	-11	15	-1
O=C(Nc1ccc2c(c1)[C@H]1C[C@H](CC(=O)N3CCOCC3)O[C@H](CO)[C@H]1O2)C1CCC1	.	0	.	.	.	.	.	.	.	.	.
O=C(O)c1ccc(O)c2ncccc12	1	71*	.	.	.	0.99	0.93	1.5	-13	-22	-23
c1ccc2cc(C3CCCCC3)ncc2c1	1	76*	-12	-32	-36	1.3	?	1.5	2	-41	13
O=C(Nc1ccc(Cl)c(Cl)c1)c1ccncc1	4	65*	-26	-29	-31	1.2	1	1.5	0	22	-8
CC(C)NC(=O)N(C)C[C@@H]1Oc2ccc(NC(=O)NC3CCCCC3)cc2C(=O)N([C@@H](C)CO)C[C@@H]1C	.	-1	.	.	.	.	.	.	.	.	.
Cc1noc(C)c1S(=O)(=O)Nc1ccc2c(c1)C(=O)N([C@@H](C)CO)C[C@H](C)[C@H](CN(C)Cc1ccncc1)OCCCC[C@@H](C)O2	.	-6	.	.	.	.	.	.	.	.	.
COc1cc2c(cc1OC)C(=Cc1ccc(N(C)C)cc1)C=C2	2	67*	-28	.	.	0.93	0.96	1.8	-7	-8	1
Cn1c(/C(C#N)=C(\O)c2ccc(Cl)s2)nc2ccccc21	3	70*	-29	-116	-52	1.4	?	1.6	6	8	27
O=C(C[C@@H]1CC[C@@H](NS(=O)(=O)c2cccc(F)c2)[C@@H](CO)O1)NCc1ccc2c(c1)OCO2	.	1	.	.	.	.	.	.	.	.	.
CC1=C(C(=O)OC2CCCCC2)C(c2ccc(F)cc2)NC(=O)N1 (configuration not stated)	-3	1	34	-7	-5	.	.	.	.	.	.
CNC(=O)C[C@@H]1CC[C@@H]2[C@H](COc3ccc(NC(=O)Nc4cccc(C)c4)cc3C(=O)N2C)O1	.	6	.	.	.	.	.	.	.	.	.
Cc1ccc2[nH]c(O)c(N=Nc3nc4ccccc4s3)c2c1	-4	20	-5	-13	-15	.	.	.	.	.	.
O=C(NC1CCCc2c1cnn2-c1ccccc1F)c1ccncc1 (configuration not stated)	-3	-7	.	.	.	.	.	.	.	.	.
Cc1ccc(NC(=O)CCn2c(=O)oc3ccccc32)cc1	-1	2	-4	-6	-18	.	.	.	.	.	.
C[C@@H]1CN([C@H](C)CO)C(=O)c2cc(NC(=O)c3ccncc3)ccc2O[C@@H](C)CCCCO[C@H]1CN(C)Cc1ccc(C(=O)O)cc1	.	-2	.	.	.	.	.	.	.	.	.
C(=NN=Cc1c[nH]c2ccccc12)c1c[nH]c2ccccc12	4	74*	.	.	.	1.2	0.96	1.6	0	-26	-3
COc1cccc(NC(=O)c2sc3nc4n(c(=O)c3c2C)CCC4)c1	4	57*	-9	-36	-47	1.1	1	1.1	-14	-11	-10
c1ccc(-c2noc(CC3CCCCC3)n2)cc1	0	58*	-42	-34	-29	1.2	1.2	1.1	-6	-21	-5
CCOC(=O)Cn1c2c(c(=N)c3c1CCC3)CCCC2	-1	5	22	-7	8	.	.	.	.	.	.
SMILES	SMARCA2 activ	esBAF inh	Gli-Sufu antag	697 NFkB inh	Jurkat NFkB inh	Ring1 derepress	Fgf4 repress	esBAF Bmi1 qPCR	A549 tox SP	HepG2 tox SP	HEK293 tox SP
COc1ccc2c(=O)c(-c3ccc(OC)c(OC)c3)coc2c1	7	58*	-65	-35	-75	1	0.89	1.5	-4	-60*	-14
CC(CN1C(C)CCCC1C)OC(=O)c1ccccc1Cl (configuration not stated)	-5	-4	48	-4	6	.	.	.	.	.	.
O=C(c1cc2ccccc2oc1=O)N(Cc1cccs1)C1CCS(=O)(=O)C1 (configuration not stated)	6	70*	-5	-28	-38	1.1	?	1.3	-7	-22	-13
COc1cccc(-c2noc(C3CCCN(C(=O)CC(C)(C)C)C3)n2)c1 (configuration not stated)	1	83*	-34	-4	-24	1.2	1	1.8	0	-25	-7
Cc1ccc(S(=O)(=O)Nc2ccc3c(c2)C(=O)N([C@@H](C)CO)C[C@H](C)[C@@H](CN(C)Cc2ccc(C(=O)O)cc2)OCCCC[C@H](C)O3)cc1	.	3	.	.	.	.	.	.	.	.	.
Nc1ccc2c(c1)Cc1cc(N)c(Cl)cc1-2	0	88*	-47	.	.	1.4	1	1.6	-8	-41	9
O=[N+]([O-])c1ccc(N2CCN(Cc3ccc([N+](=O)[O-])o3)CC2)cc1	-1	5	7	11	3	.	.	.	.	.	.
OC(c1ccc(Cl)c(Cl)c1)c1ncc(-c2ccccc2F)[nH]1 (configuration not stated)	-3	10	.	.	.	.	.	.	.	.	.
CCC(=O)Nc1cccc(-c2cc3ccccc3oc2=O)c1	2	.	1	-13	-7	.	.	.	.	.	.
CC(=NNC(=S)N1CC2CCC(CC2)C1)c1ccccn1	-4	.	.	.	.	.	.	.	.	.	.
CC(=O)c1cccc(-c2csc(N3CCC(C(N)=O)CC3)n2)c1	2	-3	-12	-9	-7	.	.	.	.	.	.
CC(C)N1CC2(CC(c3ccccc3F)=NO2)CN1C(=O)c1ccc(C(C)(C)C)cc1 (configuration not stated)	-2	75*	.	.	.	0.92	0.89	1.7	-6	-1	-9

Compound activity (PubChem BioAssay)
